According to PubChem BioAssay:

Test: E. coli acrAB mutant growth effects, primary screen, E. coli filamentation inducers, strain DRC39, OD650, 48 h (AID 1179);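 note: screen aims at cell division blockers that make cells filament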
Conditions: E. coli DRC39 delta-acrAB growth, higher = more signal, called active from +8 up or from −8 down

z-score, inactive:
O=C1O[C@@H](c2ccccc2)[C@@H](c2ccccc2)N2[C@@H](c3ccc(O)cc3)[C@]3(C(=O)Nc4ccc(C#CCCO)cc43)[C@@H](C(=O)Nc3nc4ccccc4s3)[C@H]12 0.282
C=CCOC(=O)[C@@H]1[C@H]2C(=O)O[C@H](c3ccccc3)[C@H](c3ccccc3)N2[C@H](c2ccc(OCCOC(=O)[C@H]3C[C@H]4C(=O)N[C@@H](CCCCN(C)C)C(=O)N4[C@H]3c3cccc(OCCO)c3)cc2)[C@@]12C(=O)Nc1ccc(I)cc12 -0.0986
Cc1c(NC(=O)/C(C#N)=C/C=C/c2ccc(N(C)C)cc2)c(=O)n(-c2ccccc2)n1C -0.202
O=C1C2C=CC(C(O)c3cc(C(F)(F)F)cc(C(F)(F)F)c3)N(Nc3ccc([N+](=O)[O-])cc3)C2C(=O)N1c1ccccc1 (centres undefined) -1.25
O=C1NC(=O)C2C1C=CC(C(O)c1cc(C(F)(F)F)cc(C(F)(F)F)c1)N2Nc1ccc(Cl)cc1Cl (centres undefined) -1.13
CO[C@H]1O[C@H](CO)[C@@H](OC(=O)Nc2ccccc2-c2ccccc2)[C@H](OC(=O)Nc2ccc3c(c2)OCO3)[C@@H]1OC(=O)Nc1ccc2c(c1)OCO2 -0.124
Cc1ccc(F)cc1S(=O)(=O)N[C@@H]1CCN(Cc2ccc(Oc3ccccc3)cc2)C1 -4.66
CCOC(=O)C1=CC[C@@H](c2ccccc2)N(S(=O)(=O)c2ccc(C)cc2)C1 -0.869
Cc1ccc(S[C@]2(C(=O)NCC(F)(F)F)CC(=O)N(Cc3ccccc3)[C@@H]2c2ccc(CO)cc2)cc1 -0.0965
CC(C)CNC(=O)[C@@H]1c2ccccc2C(=O)N(Cc2cc(F)cc(C(F)(F)F)c2)[C@H]1c1ccc(CO)cc1 1.42
CCN(CC)c1ccc(N2CC=CC34O[C@@H]5/C=C\CCC(C)OC(=O)C5[C@H]3C(=O)N(CCO)[C@@H]4C2=O)cc1 (some centres undefined) -0.949
COc1ccccc1CN1C(=O)c2ccccc2[C@@H](C(=O)NC(C)C)[C@@H]1c1ccc(CO)cc1 0.0549
[N-]=[N+]=NCc1ccccc1[C@H]1OC(c2ccc(OCCCO)cc2)=N[C@@]1(CCS(=O)(=O)c1ccccc1)C(N)=O -0.702
C=CCOC(=O)[C@@H]1[C@H]2C(=O)O[C@H](c3ccccc3)[C@H](c3ccccc3)N2[C@H](c2ccc(OCCOC(=O)[C@H]3C[C@H]4C(=O)N[C@@H](CCCC[N+](C)(C)C)C(=O)N4[C@H]3c3ccc(O)cc3)cc2)[C@@]12C(=O)Nc1ccc(I)cc12 -1.37
C=C(CCCC)/C(=C/C[C@@H](OC(C)=O)c1ccc(CO)o1)c1cc(C(=O)OC)ccc1OC -0.194
CC(C)C(O)C1C=CC2C(=O)N(C)C(=O)C2N1N(c1ccccc1)c1ccccc1 (centres undefined) 0.195
C=CCNC(=O)[C@@H]1[C@H]2C(=O)O[C@H](c3ccccc3)[C@H](c3ccccc3)N2[C@H](c2ccc(OCCO)cc2)[C@@]12C(=O)N(C(=O)OCCOC)c1ccc(C#CC3=CCCCC3)cc12 -0.206
COCCOC(=O)N1C(=O)[C@@]2(c3cc(C#Cc4ccc(OC)cc4)ccc31)[C@H](C(=O)N1CCCCCCC1)[C@H]1C(=O)O[C@H](c3ccccc3)[C@H](c3ccccc3)N1[C@@H]2c1ccc(O)cc1 -1.22
COC(=O)Cn1c(C(=O)N2CCCC2)cc2c1C[C@H]1CN(C(=O)c3ccccc3)[C@@](Cc3ccc(F)cc3)(C(=O)OC)[C@@H]21 -0.181
NCCCCCNC(=O)[C@@H]1C[C@@H]2C(=O)N[C@@H](CCCCN)C(=O)N2[C@@H]1c1cccc(OCCO)c1 1.22
Cc1ccc(S[C@]2(C(=O)NC(C)C)CC(=O)N(Cc3ccccc3C(F)(F)F)[C@@H]2c2ccc(CO)cc2I)cc1 0.201
COCCOC(=O)N1C(=O)[C@@]2(c3cc(C#CC4(O)CCCCCC4)ccc31)[C@H](C(N)=O)[C@H]1C(=O)O[C@H](c3ccccc3)[C@H](c3ccccc3)N1[C@@H]2c1ccccc1OCCO -0.719
C=CC[C@H](OC(=O)Nc1ccc(OC)cc1)c1ccc(O)c2ccccc12 0.148
COCC(=C=CC[C@H](O)c1cccc(OCCO)c1)C[C@H](O)c1ccccn1 1.23
